What all share (type): functional
The subject of assay [1] is Plasmodium falciparum. Kind of assay: GSK_TCMDC: Inhibition of Plasmodium falciparum 3D7 in whole red blood cells, using parasite LDH activity as an index of growth. Test compounds present at 2uM.
Assay [2] concerns Plasmodium falciparum. As to the kind of experiment: GSK_TCMDC: Inhibition of Plasmodium falciparum Dd2 in whole red blood cells, using parasite LDH activity as an index of growth. Test compounds present at 2uM.
Assay [3] has as its system HepG2. Kind of assay: GSK_TCMDC: Percent inhibition of human HepG2 cell line. Test compounds present at 10uM.

For `N#Cc1cccc(Nc2nccc(NCC(O)c3ccccc3C(F)(F)F)n2)c1` (stereo not given), the Inhibition worked out at 98% in assay [1], 39% in assay [2] and 36% in assay [3].
The matching figures for `COc1cccc(C(=O)NC(C=Cc2ccccc2)c2cc(Cl)c3cccnc3c2O)c1` (stereo not given): 95%, 58% and 27%.
For `CN1CCCC(CN2CCN(Cc3ccc(-c4ccc(-c5nc6cc(F)ccc6[nH]5)cc4)cc3)CC2)C1.O=C(O)C(F)(F)F` (stereo not given), the Inhibition was 100% in assay [1], 98% in assay [2] and 90% in assay [3].
With `COC(=O)c1ccc2nc(-c3ccc(C(=O)NCc4ccc(Cl)c(Cl)c4)cc3)[nH]c2c1`, the Inhibition in assay [1] was 95%; in assay [2], 3%; in assay [3] it was 1%.
The like results for `Cn1cncc1C(=O)Nc1cccc(-c2ccc(-c3nc4cc(F)ccc4[nH]3)cc2)c1` were, in that order, 100%, 31% and 0%.
`CN(C)Cc1c(O)ccc2[nH]c(-c3ccc(F)cc3F)nc12`: the Inhibition in assay [1] was 99%; in assay [2], 17%; in assay [3], 4%.
For `COc1cccc(-c2ccc(C(=O)NC3CCN(Cc4ccc(N(C)C)cc4)CC3)s2)c1.O=C(O)C(F)(F)F`, the Inhibition is recorded as 81% in assay [1], 20% in assay [2] and 8% in assay [3].
The like results for `Nc1ncc(-c2ccc3nccc(-c4ccncc4)c3c2)cc1S(=O)(=O)N1CCCCC1` were, in that order, 100%, 100% and 25%.
The matching figures for `O=C(O)C(F)(F)F.O=S(=O)(NCCN1CCCC1)c1cccc(-c2cccc(CNCCc3cccs3)c2)c1`: 100%, 45% and 30%.
The like results for `CO/C(=C\C=C\c1cc2cc(Cl)c(Cl)cc2[nH]1)C(=O)NC1CCN(CCOc2ccccc2)CC1` were, in that order, 100%, 94% and 35%.
Consider `O=C(NCCNc1nc(NCCNC(=O)Nc2ccccc2)c2ccc(=O)n(-c3c(F)cccc3F)c2n1)Nc1ccccc1`, for which the results for the Inhibition in assay [1], in assay [2] and in assay [3] were 94%, 87% and 1%, respectively.
Take `COc1ccc(O)c(-c2sc(N=C(N)N)nc2-c2ccccc2)c1`: the Inhibition in assay [1] was 100%; in assay [2], 96%; in assay [3], 2%.
The matching figures for `CC1CCCC(Nc2noc(-c3sccc3Br)n2)C1` (stereo not given): 100%, 99% and 7%.
In the case of `O=C(/C=C/c1ccc(Cl)cc1)NCCCCCN1CCCC(C(=O)Nc2cccc(Cl)c2)C1` (stereo not given), the Inhibition in assay [1] is on record as 96%; in assay [2], 4%; in assay [3], 21%.
The matching figures for `COc1ccccc1-c1ccc(CNC(=O)C(CN2CCN(C)CC2)c2ccccc2)cc1` (stereo not given): 90%, 4% and 3%.
`O=C(O)C(F)(F)F.O=S(=O)(NCCN1CCCC1)c1ccc(-c2ccc(CNC3Cc4ccccc4C3)cc2)s1`: the Inhibition was 100% in assay [1], 97% in assay [2] and 47% in assay [3].
The matching figures for `NS(=O)(=O)c1ccc(CNc2ccc3ncc(-c4ccc(Cl)cc4)n3n2)cc1`: 96%, 99% and 26%.
For the compound `COC(=O)c1ccc(C(=O)NCCCCN2CCC(c3ccc4c(c3OC)CCCC4)CC2)cc1-c1ccc(C(F)(F)F)cc1`, the Inhibition in assay [1] is listed as 93%; in assay [2], 19%; in assay [3] it was 24%.
The like results for `Cl.NC1=NC2(CCCCC2)N(Cc2ccc(Cl)c(Cl)c2)C(N)=N1` were, in that order, 86%, 76% and 22%.
The like results for `Cl.Nc1nc(N)c2c(ccc3c2ccn3CCCC2CCCNC2)n1` (stereo not given) were, in that order, 98%, 55% and 67%.
The like results for `Cc1cccc2nc(-c3cccc(-c4ccc(C(=O)NCCc5ccc(O)c(=O)[nH]5)cc4)c3)[nH]c12` were, in that order, 85%, 30% and 20%.
As for `CC(C)(C)c1ccc(CN(C[C@@H](O)CNS(=O)(=O)c2cc(Cl)cc(Cl)c2)C(C)(C)C)cc1.Cl`, the Inhibition in assay [1] came to 98%; in assay [2], 94%; in assay [3], 74%.
On to `FC(F)(F)c1ccc(-c2cncc(-c3ccc(C(F)(F)F)cc3)n2)cc1`, for which the Inhibition in assay [1] turned out to be 98%; in assay [2], 97%; in assay [3], 9%.
The matching figures for `CCCC(C)NC[C@@H](O)[C@H](Cc1ccccc1)NC(=O)c1cc(C2CCCC2)cc(N2CCCCS2(=O)=O)c1.Cl` (stereo not given in full): 98%, 99% and 8%.
The matching figures for `COc1ccc(NC(=O)c2cccc(Br)c2)cc1N1CCN(CCCCCCCN2CCN(c3cc(NC(=O)c4cccc(Br)c4)ccc3OC)CC2)CC1.Cl`: 99%, 93% and 97%.
The matching figures for `Cc1cccc2nc(-c3cccc(-c4cccc(C(=O)NCc5nccn5C)c4)c3)[nH]c12`: 99%, 50% and 22%.
In the case of `CN(C)CCN(C)Cc1ccc(-c2ccc(NC(=O)c3cccc(C#N)c3)cc2)cc1.O=C(O)C(F)(F)F`, the figures for the Inhibition in assay [1], in assay [2] and in assay [3] were 89%, 49% and 20%, respectively.
The matching figures for `Cc1cnc(C(=O)Nc2cccc(-c3cccc(-c4nc5cccc(C)c5[nH]4)c3)c2)cn1`: 99%, 45% and 15%.
Consider `COC(=O)c1cccc(CNCc2ccc(-c3cccc(-c4nc5cccc(C)c5[nH]4)c3)cc2)c1.O=C(O)C(F)(F)F`, for which the results for the Inhibition in assay [1], in assay [2] and in assay [3] were 100%, 84% and 0%, respectively.
For the compound `COc1ccc(CCNC(=O)c2cc3c(=O)n4cccc(C)c4nc3n(C)c2=N)cc1`, the Inhibition in assay [1] was determined as 99%; in assay [2] it was 99%; in assay [3] it was 22%.
Regarding `FC(F)(F)c1ccc2[nH]c(-c3ccc(-c4cccc(CNCc5cnn(-c6ccccc6)n5)c4)s3)nc2c1.O=C(O)C(F)(F)F`, the values for the Inhibition in assay [1], in assay [2] and in assay [3] were 100%, 91% and 38%, respectively.
The matching figures for `Cn1nc(-c2ccc(NC(=O)Nc3cc(C(F)(F)F)cc(C(F)(F)F)c3)c(F)c2)c2cnc(NCCN3CCOCC3)nc21.O=C(O)C(F)(F)F`: 94%, 37% and 43%.
The like results for `CCN(CC)c1ccc(C=CC(=O)NCCN2CCC(N(C)C3CCCCC3C)CC2)cc1` (stereo not given) were, in that order, 88%, 18% and 29%.
The like results for `COc1ccc2nccc(NC(=O)C3(O)CCC(NCc4ncc5c(c4Cl)OCCO5)CC3)c2n1.Cl` (stereo not given) were, in that order, 83%, 59% and 21%.
Consider `CN(C)C(S)=NN=Cc1cccc(O)c1O`, for which the Inhibition in assay [1] is listed as 91%; in assay [2], 55%; in assay [3], 11%.
The like results for `CON=Cc1sc(CNCCCN=c2cc(O)c3ccccc3[nH]2)c(C)c1Br.Cl` were, in that order, 96%, 63% and 0%.
On to `CCc1cn2c3c(cc(C(=O)N[C@@H](Cc4ccccc4)[C@H](O)CNC4CC4)cc13)N(CC)S(=O)(=O)CC2.O=CO`, for which the Inhibition in assay [1] is 98%; in assay [2], 99%; in assay [3], 13%.
Turning to `CC(C)Cn1c(N)cc(=O)n(C)c1=O`, the Inhibition in assay [1] came out at 100%; in assay [2], 0%; in assay [3], 3%.
The like results for `COc1ccc(C(=O)CCc2ccc(O)cc2)cc1` were, in that order, 96%, 90% and 0%.
For the compound `COc1cc(N)c(Cl)cc1C(=O)NC1CCC(NCC2CCCCC2)CC1.Cl` (stereo not given), the values for the Inhibition in assay [1], in assay [2] and in assay [3] were 90%, 85% and 18%, respectively.
The matching figures for `O=C(NC1CCN(c2ccnc3ccccc23)C1)c1ccc(OC(F)(F)F)cc1.O=C(O)C(F)(F)F` (stereo not given): 89%, 68% and 35%.
For `Cc1ccc(N2C(N)=NC(N)=NC2c2ccccc2)cc1.Cl` (stereo not given), the results for the Inhibition in assay [1], in assay [2] and in assay [3] were 94%, 1% and 11%, respectively.
The matching figures for `Cc1[nH]cnc1CSCCNC(=N)NCCCCCCCCNC(=N)NCCSCc1nc[nH]c1C.Cl`: 96%, 95% and 24%.
The matching figures for `CN(C)C(=O)CC(=O)NCc1cccc(Cl)c1`: 99%, 3% and 4%.
The like results for `FC(F)(F)c1ccc2[nH]c(-c3ccc(-c4cccc(CN5CCC(CCN6CCCCC6)CC5)c4)cc3)nc2c1.O=C(O)C(F)(F)F` were, in that order, 100%, 96% and 100%.
Consider `COc1ccc(Cl)cc1N1CCN(CCCNC(=O)c2ccc(-c3nc4cnccc4[nH]3)c(Br)c2)CC1`, for which the figures for the Inhibition in assay [1], in assay [2] and in assay [3] were 86%, 15% and 5%, respectively.
The matching figures for `COc1ccc(-c2cnc3[nH]cc(-c4ccncc4)c3c2)cc1OC`: 98%, 97% and 52%.
With `O=C(O)C(F)(F)F.OC1CCCN(Cc2ccc(-c3cccc(-c4nc5ccccc5[nH]4)c3)cc2)C1` (stereo not given), the figures for the Inhibition in assay [1], in assay [2] and in assay [3] were 86%, 0% and 14%, respectively.
The like results for `Cc1cc(=O)[nH]c2cc(Nc3ccnc(Nc4cccc(C(N)=O)c4)n3)ccc12.Cl` were, in that order, 99%, 98% and 27%.
For `O=C(Nc1ccc(Cl)cc1)c1cccc(S(=O)(=O)NC2CCN(CC3CCCCC3)CC2)c1.O=C(O)C(F)(F)F`, the Inhibition in assay [1] stood at 92%; in assay [2], 11%; in assay [3], 67%.
Consider `CCCOc1cc(Cc2cnc(N)nc2N)cc(OC)c1OC`, for which the Inhibition in assay [1] amounted to 85%; in assay [2], 1%; in assay [3], 21%.
The like results for `Cc1cc(F)ccc1C1CCN(CCCCNC(=O)c2ccc(NC(=O)c3ccc(Cl)cc3)cc2)CC1` were, in that order, 100%, 79% and 19%.
For `Cl.O=C(CNC1=NCCN1)Nc1ccc(NC(=O)Nc2ccc(NC(=O)CNC3=NCCN3)cc2)cc1`, the Inhibition in assay [1] is listed as 90%; in assay [2], 75%; in assay [3] it was 0%.
Turning to `Nc1c(Cl)cc(C(O)CNCCCCCOCCCc2ccc(O)c3ncccc23)cc1Cl.O=C(O)/C=C/C(=O)O` (stereo not given), the results for the Inhibition in assay [1], in assay [2] and in assay [3] were 90%, 12% and 65%, respectively.
Turning to `O=C(O)C(F)(F)F.c1cc(-c2ccc(CNCCc3ccncc3)cc2)cc(-c2nc3ccccc3[nH]2)c1`, the Inhibition in assay [1] turned out to be 100%; in assay [2], 99%; in assay [3] it was 41%.
With `O=C(Nc1cccc(CN2CCCN(Cc3ccc4c(c3)OCO4)CC2)c1)c1cc2ccccc2s1.O=C(O)C(F)(F)F`, the values for the Inhibition in assay [1], in assay [2] and in assay [3] were 95%, 11% and 32%, respectively.
The matching figures for `CC(C)(C)OC(=O)N[C@@H](Cc1ccccc1)C(=O)Nc1cccc(-c2cccc(NC(=O)[C@H](Cc3ccccc3)NC(=O)OC(C)(C)C)c2)c1`: 100%, 97% and 10%.
Regarding `COc1ccc(-c2ccc(NC(=O)c3cccc(C#N)c3)cc2)cc1CN(C)C.O=C(O)C(F)(F)F`, the Inhibition in assay [1] was 100%; in assay [2] it was 10%; in assay [3] it was 11%.
The matching figures for `COc1ccc2nccc([C@@H](O)CN3CCC(NCc4ccc5c(c4)nnn5C(C)C)CC3)c2c1.O=C(O)C(=O)O`: 100%, 40% and 15%.
As for `COC(=O)c1cccc(CNCc2cccc(-c3cccc(-c4nc5ccccc5[nH]4)c3)c2)c1.O=C(O)C(F)(F)F`, the figures for the Inhibition in assay [1], in assay [2] and in assay [3] were 95%, 58% and 3%, respectively.

A word on the Inhibition: it is the change of the read-out against control, counted positive when it falls.

(Values after ChEMBL document CHEMBL1157539, “Thousands of chemical starting points for antimalarial lead identification” (Nature, 2010).)
